In the supplement of paper PMC11417369:
Whole data set: some 25,000 sequences, median “ln(normalized median fluorescence intensity)” near 9.3, cut for the highest 2% near 10. The full list was thinned out, with the highest values kept by preference.

System: PF3D7_0420300 AP2 domain 1 (GST-tagged)
Test: gcPBM binding intensity (ln(normalized median fluorescence intensity)); higher = stronger DNA binding
Procedure, shortened: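 The binding buffer was 1× PBS containing 1% milk, 0.2 mg/ml BSA, 0.5% salmon testes DNA and 0.03% Triton X-100. In it, GST-tagged P. falciparum DNA-binding domains expressed in E. coli were applied for 1 h to an Agilent 4 × 180k array of primer-extended double-stranded 36-bp intergenic genomic probes plus negative controls. Binding intensity, read with Alexa488 anti-GST antibody and a 488 nm scan, is the highest Masliner-normalised natural-log median intensity across replicate spots of either probe orientation.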

Sequence | gcPBM binding intensity (ln)
AATAGAGTTGAATGCACACATACAAATTTTTAGTTT [CACACA_site3564] | 9.33
TATACAGATAAATACACACACACATATATATATATA [CACACA_site4845] | 10
TATGCACCCAGACACACACACACAACTAAAAAATAA [CACACA_site2567] | 9.96
AAAAAAAAAAAACACACACACACATTCAATATAAAA [CACACA_site40] | 10
ATCGTTATATAATGTTGTACTTGTTATATATATATA [XGTACX_site7582] | 9.7
TAAAACATAAGAGACACACACACATATATATATATA [CACACA_site3643] | 9.9
AATATATATATACATACATGCATACATATATATATA [TGCATGCA_site784] | 9.24
TATATATATATACATACATGCATATATATATATATA [TGCATGCA_site513] | 9
TATTCATGCATATACACACACATATATATATATTTT [CACACA_site3955] | 9.85
TATTAATATATAGTAGTGCAATAAAGATATACTGAA | 9.39
TAAATAAAAAGACACACACACATATTTATATTTATA [CACACA_site7135] | 10
AAAATACATAAACACACACACACACCGATATATATA [CACACA_site9186] | 10.3
AAAAAAAAAAAACACACACACACACCGACACATACA [CACACA_site5576] | 10.2
TATACGCAGAAACACACACACATACACCCACATACA [CACACA_site1723] | 10
GTAGTCCAAAAAAAGCGTACACAGAAAAAAAAAAAA [XGTACX_site4273] | 9.14
TATATATAGAAACACACACACACCAAAGCGTAGCGC [CACACA_site62] | 10
AATATTATAATATAAACACACAAAATTCAATTATAT [CACACA_site3789] | 9.69
TTTGTCATTTTATTATGTACTCAGCATATAGGGGGG [XGTACX_site505] | 10.5
AAATATAAACGGCACACACACAAAAAAAGAAAAAAA [CACACA_site649] | 10.2
TATTGCCCTTGACACACACACATATAAATAAATATA [CACACA_site7220] | 9.84
ATATAAGTATATCTATGTACATACAATATAAATGTA [XGTACX_site2153] | 9.09
AATAAACATATATACACACACAAAAAAAAAAACATA [CACACA_site424] | 10.2
CATATACACGAACACACACACATATAAATAAATATA [CACACA_site6379] | 10.1
TACAGACATACATACACACATACATATATATATATA [CACACA_site1940] | 9.67
AAAAAAAACGGACACACACACATAAATATATATAAA [CACACA_site4260] | 10.3
